# KCNQ2 block: KCNQ2 (rat) channel inhibition; CHO-K1 KCNQ2, FluxOR thallium flux, 20 min; stronger effect = lower value; B-score at 10 µM; 310,000 tested, 1.1% active; AID 2156;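 active = fluorescence ratio B-score at most minus 3 library SDs, with starting brightness B-score within 2 library SDs, cut at about -5.5 in these data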
# KCNQ2 enhance: KCNQ2 (rat) channel potentiation | CHO-K1 KCNQ2, FluxOR thallium flux fluorescence; stronger effect = higher value | B-score at 10 µM | AID 2239 | 310,000 tested, 0.54% active;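 active = fluorescence ratio B-score at least 3 SD of library B-scores, with initial fluorescence B-score within 3 of them, cut at about 5.3 in these data; same plate scores as AID 2156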;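 also: B-score of peak minus minimum over baseline fluorescence ratio after K+ and Tl+ stimulus; positive B-score means potentiation of KCNQ2 with more thallium influx and brighter signal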
# KCNQ2 block conf: confirmation of rat KCNQ2 potassium channel inhibitors | shares compounds with KCNQ2 block | KCNQ2-expressing cells, thallium flux, inhibition; stronger effect = lower value | activity change, negative = inhibition, % at 10 µM | 1,000 tested, 57% active | AID 493025;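 also: 0% = vehicle wells and values are ratio percent relative to vehicle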
# KCNQ1 spec: KCNQ2 inhibitor that also affects human KCNQ1 channel; shares compounds with KCNQ2 block; KCNQ1-expressing cells, FluxOR thallium flux fluorescence; stronger effect = lower value; 1,000 tested, 15% active; activity change, negative = inhibition, % at 10 µM;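 active = activity change at least 3 SD of negative controls below their mean in both duplicate wells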;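 also: CHO cells stably transfected with KCNQ1 and depolarized by potassium stimulus; peak minus minimum fluorescence over baseline after thallium addition; 0% = vehicle negative control and -100% = blank without thallium stimulus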
# Target sequence (P51787 whole entry, looked up): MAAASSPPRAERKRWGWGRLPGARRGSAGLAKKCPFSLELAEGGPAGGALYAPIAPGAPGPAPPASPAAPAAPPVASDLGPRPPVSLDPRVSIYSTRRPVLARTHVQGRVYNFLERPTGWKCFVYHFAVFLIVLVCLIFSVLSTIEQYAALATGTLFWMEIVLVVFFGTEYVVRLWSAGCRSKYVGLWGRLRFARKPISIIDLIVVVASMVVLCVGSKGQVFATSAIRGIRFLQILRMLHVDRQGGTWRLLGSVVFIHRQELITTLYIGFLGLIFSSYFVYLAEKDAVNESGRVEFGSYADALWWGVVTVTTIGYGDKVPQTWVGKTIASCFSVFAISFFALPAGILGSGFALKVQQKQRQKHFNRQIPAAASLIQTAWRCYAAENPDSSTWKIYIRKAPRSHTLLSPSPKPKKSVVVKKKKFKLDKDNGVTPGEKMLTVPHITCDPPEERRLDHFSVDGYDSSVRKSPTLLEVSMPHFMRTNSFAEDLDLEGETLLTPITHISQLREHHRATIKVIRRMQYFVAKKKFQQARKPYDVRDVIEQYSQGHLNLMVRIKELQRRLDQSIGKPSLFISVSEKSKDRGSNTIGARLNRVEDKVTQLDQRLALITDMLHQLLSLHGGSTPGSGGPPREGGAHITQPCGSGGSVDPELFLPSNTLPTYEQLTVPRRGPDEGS
# CHO Tl ctr: KCNQ2 inhibitor counter-screen hit in parental CHO cells. 1,000 tested, 14% active. shares compounds with KCNQ2 block. thallium flux counter-screen; stronger effect = lower value. activity change, % at 10 µM;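 also: 0% = vehicle negative controls with stimulus buffer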
# KCNQ2 inh confirm: rat KCNQ2 inhibition confirmed by electrophysiology; KCNQ2-expressing cells, automated patch clamp current; shares compounds with KCNQ2 block; calls only at 10 µM; 550 tested, 49% active
# An asterisk follows results filed as active; i = inactive; x = not tested or not shown. In the library only some 1.6% were active in any assay of this set; here they are far more common. Unless noted, no rule for the calls is given here.
SMILES,KCNQ2 block,KCNQ2 enhance,KCNQ2 block conf,KCNQ1 spec,CHO Tl ctr,others
COc1cc2c(C(=O)N3CCN(c4ccccc4C)CC3)c(C)oc2cc1Br,-10.8*,-10.8,-21.5%*,i,i,KCNQ2 inh confirm=i
CCN(CC(=O)Nc1ccccc1C(F)(F)F)C(=O)c1cc(-c2ccccc2)nn1-c1ccccc1,-9.32*,-9.32,i,i,i,
CC(=O)Nc1ccc(NC(=O)c2ccc3c(c2)CCN3S(C)(=O)=O)cc1,i,x,x,x,x,
O=C(OCC(=O)N(CCc1ccccc1)Cc1ccccc1)c1ccccc1O,-7.17*,-7.17,i,i,i,
O=C(/C=C/c1ccc([N+](=O)[O-])cc1)c1cccnc1,-9.94*,-9.94,i,i,i,
Cc1cc(Cl)c2oc(C(=O)N3CCN(c4cccc(C)n4)CC3)c(C)c2c1,i,x,x,x,x,
COc1cccc(Nc2nc(NCCO)c3ccccc3n2)c1,i,x,x,x,x,
COc1ccc(C2(CNC(=O)c3ccccc3)CCCC2)cc1OC,i,x,x,x,x,
COc1ccc(/C=N/NC(=O)c2cccnc2)cc1O,-7.25*,-7.25,i,i,i,
CC(NC(=O)COC(=O)/C(=C/c1cccs1)c1cccs1)c1ccccc1 (stereo unspecified),i,x,x,x,x,
CC(C)(C)OC(=O)N1CCC[C@H]1c1nnc(SC/C=C/c2ccccc2)o1,i,x,x,x,x,
Cc1cccc(NC(=O)NC(C)C(c2ccccc2)N2CCN(C)CC2)c1 (stereo unspecified),i,x,x,x,x,
CCCc1cc(C(=O)N(C2CCCCC2)C2CCCCC2)no1,-7.42*,-7.42,i,i,i,
COc1ccc(Cl)cc1C(=O)Nc1cccnc1Cl,i,1.37,x,x,x,
C/C1=C\CCC2C(/C=C(\C)CC1)OC(=O)C2CN1CCCCC1 (stereo unspecified),i,0.03,x,x,x,
CCN(CC)CCNC(=O)c1cc(-c2ccco2)nc2ccccc12,i,0.72,x,x,x,
Cc1cc(NC(=S)N(Cc2ccc(Br)cc2)Cc2ccc(C(=O)O)cc2)ccc1Cl,i,x,x,x,x,
Cc1ccc(CNC(=O)c2ccc(OCC3CCCO3)cc2)cc1 (stereo unspecified),i,0.54,x,x,x,
COc1ccc(CCNC(=O)CN2C(=O)NC(Cc3c[nH]c4ccccc34)C2=O)cc1 (stereo unspecified),i,1.34,x,x,x,
CN(C)c1ccc(-n2cccc2/C=C/[N+](=O)[O-])cc1,i,x,x,x,x,
COc1ccc(CCC(=O)NCCS(=O)(=O)N2CCN(c3ccccc3OC)CC2)cc1,i,1.88,x,x,x,
